# GPR151 activ = human GPR151 activation. Q8TDV0. PathHunter beta-arrestin GPR151 cells, luminescence. activation, % at 11.2 µM. 650,000 tested, 1% active; in the data active = activation above about 4.9%;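 note: 0% = median of compound wells and 100% = cells with positive control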
# MITF inh = blocks human microphthalmia-associated transcription factor; inhibition, % at 2.6 µM; O75030; AID 1259374; 650,000 tested, 0.91% active; AlphaScreen MITF homodimerization, bead proximity signal; in the data active = inhibition above about 50%;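 note: 0% = vehicle wells with protein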
# Target sequence (O75030 whole entry, looked up): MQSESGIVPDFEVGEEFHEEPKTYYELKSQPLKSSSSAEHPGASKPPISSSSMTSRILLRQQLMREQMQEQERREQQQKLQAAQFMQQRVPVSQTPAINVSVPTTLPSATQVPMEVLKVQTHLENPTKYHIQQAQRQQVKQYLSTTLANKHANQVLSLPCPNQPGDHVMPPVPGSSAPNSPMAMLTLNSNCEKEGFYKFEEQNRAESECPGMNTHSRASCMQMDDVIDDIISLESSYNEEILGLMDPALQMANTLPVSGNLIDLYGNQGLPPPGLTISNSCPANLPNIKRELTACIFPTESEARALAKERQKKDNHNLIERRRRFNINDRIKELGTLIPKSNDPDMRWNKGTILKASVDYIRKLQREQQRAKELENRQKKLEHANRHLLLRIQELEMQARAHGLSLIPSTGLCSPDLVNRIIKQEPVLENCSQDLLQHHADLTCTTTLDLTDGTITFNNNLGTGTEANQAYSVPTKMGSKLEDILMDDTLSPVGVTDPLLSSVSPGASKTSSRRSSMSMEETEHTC
# TEAD-YAP inh = TEAD-YAP interaction inhibition. HEK-TIYL cells, TEAD-Gal4/YAP UAS-luciferase luminescence. inhibition, % at 9.12 µM. 640,000 tested, 1.4% active. AID 1259422; in the data active = inhibition above about 32%;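 note: 0% = median of test compound wells and 100% = reference inhibitor wells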
# FBW7 act = activators of human E3 ligase FBW7; AlphaScreen FBW7–phospho-cyclin E peptide binding, activator screen; 650,000 tested, 0.13% active; normalized activity (activation), % at 26.1 µM; in the data active = normalized activity above about 1.9%;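 note: purified mutant Fbw7 with reduced substrate affinity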
# MITF confirm = human MITF inhibition, confirmation; inhibition, % at 2.6 µM; 4,700 tested, 16% active; AID 1259372; shares compounds with MITF inh; AlphaScreen MITF homodimerization, biotin/His-MITF beads;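 active = inhibition above a cutoff derived from the DMSO control wells, cut at about 28% in these data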;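 note: 0% = MITF dimer wells with DMSO only; inhibitors lower the bead chemiluminescence by keeping MITF from dimerizing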
# AlphaScreen DR = counter-screen: compounds optically interfering with AlphaScreen. AlphaScreen optical interference counterscreen, cell-free. shares compounds with MITF inh. IC50, µM. 480 tested, 6% active; call rule not given here
# AS interf ctr = optically interferes with AlphaScreen signal | shares compounds with MITF inh | LysRS AlphaScreen counterscreen, signal interference, triplicate | inhibition, % at 2.6 µM | 4,700 tested, 7.6% active;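 active = inhibition above a cutoff derived from the DMSO control wells, cut at about 30% in these data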
# Numbers without * were called inactive; / = no result given. Sampled rows, rich in hits. Any-hit rate of the full collection: about 3.4%.
SMILES,GPR151 activ,MITF inh,TEAD-YAP inh,FBW7 act,MITF confirm,AS interf ctr,others
Cc1sc(NC(=O)c2ccc(Cl)s2)c(C(N)=O)c1C,-1,-6,-61,0,/,/,
COc1ccccc1NS(=O)(=O)c1ccc2oc(=O)ccc2c1,0,5,10,0,/,/,
CC(C)C/C=N/NC(=O)c1ccc2c(c1)NC(=O)C(C)(C)O2,0,60*,-13,0,9,13,
COc1cc(/C=N/N=C2\NC(=O)C(CC(=O)O)S2)ccc1OCC(=O)O (configuration not stated),0,10,1,0,/,/,
CSc1nnc(-c2ccc(O)cc2)n1CCN1CCOCC1,1,-5,3,0,/,/,
CC1CN(CC(=O)N(C)CC2CCCCO2)Cc2cc(Cl)ccc2O1 (configuration not stated),2,55*,5,0,-4,-1,
Clc1ccc(OCCN2CCOCC2)c(Br)c1,0,38,0,0,/,/,
O=C(NCC(O)C(=O)N1CCOCC1)c1cccc(Nc2ccc3[nH]ncc3c2)n1 (configuration not stated),0,57*,8,0,62*,7,AlphaScreen DR=>6.5
O=C(NCc1cccnc1)c1cccc(-c2cccs2)c1,-2,55*,2,0,45*,-2,AlphaScreen DR=>6.6
CCc1c(C)sc(NC(=O)c2ccco2)c1C(N)=O,-1,20,-6,1,/,/,
c1ccc(OCCNc2nc(N3CCOCC3)nc3c2ncn3-c2ccccc2)cc1,0,-2,-8,0,/,/,
CN1CCN(CCCOc2ccccc2C=O)CC1,-1,65*,-2,1,6,17,
Fc1ccc(CN2CCN(CCCc3ccccc3)CC2)cc1,-1,59*,-4,0,5,0,
COc1ccccc1NC(=O)C1OC2OC(C)(C)OC2C2OC(C)(C)OC12 (configuration not stated),-1,-5,-3,0,/,/,
CN=C(C)c1c(O)c2ccccc2oc1=O,0,-22,9,0,/,/,
O=C(O)c1cccc(-c2cc(C(=O)O)ncc2C(=O)O)c1,2,57*,-1,-1,16,38*,
O=[N+]([O-])c1ccccc1OCCOCCn1cnc2ccccc21,0,88*,-2,0,12,11,
Cc1[nH][nH]c(=O)c1C(c1ccc([N+](=O)[O-])o1)c1c(C)[nH][nH]c1=O,0,59*,4,-1,28*,-1,AlphaScreen DR=>6.5
COC(=O)c1ccccc1NC(=O)COc1ccc(F)cc1,-2,0,3,0,/,/,
COc1cccc(C(=O)N2CCN(Cc3cc(Br)ccc3OC)CC2)c1,0,58*,-13,0,12,14,
COc1ccc([C@@H]2CCN(C(=O)C3CCCC3)C[C@H]2O)cc1,1,-14,-7,0,/,/,
c1ccc(-c2nc(NC3CCCCC3)c3ccccc3n2)cc1,1,9,8,0,/,/,
O=C(CC[C@H]1CN(Cc2ccc3ccccc3c2)CC[C@H]1N1CCOCC1)NC1CCCC1,-1,18,3,1,/,/,
Cc1[nH]c(-c2ccc(F)cc2)cc1C(=O)N1CCCC1,5,2,-6,0,/,/,
Cc1cc(Cl)c(OCCOCCN2CCN(C)CC2)c(Br)c1,0,77*,1,0,16,17,
SMILES,GPR151 activ,MITF inh,TEAD-YAP inh,FBW7 act,MITF confirm,AS interf ctr,others
CCN(CC)C(=O)C1CCCN(Cc2cccc(C)c2)C1 (configuration not stated),0,24,0,0,/,/,
COc1ccc(C(=O)N2CCN(Cc3ccco3)CC2)cc1,1,55*,-4,0,-13,6,
COc1ccc(CNCCSc2nccn2C)cc1,1,70*,-6,0,12,15,
Cc1cc(C(C)(C)C)ccc1OCCN(C)C,2,84*,2,0,25,9,
CCC(C)NC(=O)c1cccc(N2CCCC2=O)c1 (configuration not stated),0,5,-7,0,/,/,
NC(=O)c1ccccc1Nc1cc(NC(=O)Cc2ccc3c(c2)OCO3)ncc1F,2,0,21,0,/,/,
Cc1ccccc1OCCOCCN1CCN(C)CC1,-1,73*,-3,0,15,18,
CC(=O)c1c2c(n3cc4ccccc4cc13)C(=O)c1ccccc1C2=O,-1,12,-3,0,/,/,
CCOc1ccccc1CN(CCc1ccc2c(c1)OCO2)Cc1ccccn1,-2,84*,-8,0,4,24,
CN(C)CCN(C(=O)OCc1ccccc1)c1cc(-c2cn[nH]c2)ccc1NC(=O)OCc1ccccc1,1,58*,-1,1,56*,-12,AlphaScreen DR=>6.5

# Screening data (PubChem)
